A short description of test [1]: NS1 protein of Zika virus - qHTS assay to identify small molecule inhibitors in human HEK 293 cells (AID 1347053). Also: series mostly up to about 46 µM; nearly all actives have a fitted effect of over 55% in size. In outline:
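HEK 293 cells pretreated with compound for 1 h, then infected with ZIKV MR766 (MOI 0.5) for 24 h at 37 C. NS1 detected by TR-FRET with two anti-NS1 antibodies; normalized to uninfected (0%) and infected (100%) wells.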

Test [2] can be described thus: qHTS of pediatric cancer cell lines to identify multiple opportunities for drug repurposing: Primary screen for DAOY cells (AID 1347090). Also: series mostly up to about 46 µM; nearly all actives have a fitted effect of over 55% in size. In outline:
(§1)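 Viability measured as metabolically active cells via CellTiter-Glo luminescence following 48 hours of compound exposure, 11-point dilutions in confirmatory testing. 500-1,000 cells/well plated 5 hours before dosing; controls were DMSO and 2.3 µM bortezomib.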

Test [3] is described as follows: qHTS of pediatric cancer cell lines to identify multiple opportunities for drug repurposing: Primary screen for SJ-GBM2 cells (AID 1347091). In outline: as §1
Test [4] is described as follows: qHTS of pediatric cancer cell lines to identify multiple opportunities for drug repurposing: Primary screen for SK-N-MC cells (AID 1347093). Also: series mostly up to about 46 µM. The method in brief: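 Metabolically active cells were quantified by ATP-dependent luminescence (CellTiter-Glo, 15 min at room temperature) following 48 h treatment. Cells had been plated at 500-1,000 per well and settled for 5 h beforehand.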
(In general: Quantitative high-throughput screening tests each substance at several concentrations.)

A short description of test [5]: qHTS of pediatric cancer cell lines to identify multiple opportunities for drug repurposing: Primary screen for BT-37 cells (AID 1347094). Also: series mostly up to about 57 µM. In outline: (§2)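 CRCs from 8- or 11-point titrations (lowest final 0.59 nM NPC, 0.78 nM MIPE). Cell viability: CellTiter-Glo after 48 h incubation, 15 min room-temperature development, luminescence imaging.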
Test [6] can be described thus: qHTS of pediatric cancer cell lines to identify multiple opportunities for drug repurposing: Primary screen for NB-EBc1 cells (AID 1347095). In outline:
as §2

A short description of test [7]: qHTS of pediatric cancer cell lines to identify multiple opportunities for drug repurposing: Primary screen for U-2 OS cells (AID 1347096). Also: nearly all actives have a fitted effect of over 50% in size. In outline:
(§3)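 Viability after 48 h compound treatment at 37C, 500-1,000 cells/well, read as ATP luminescence with CellTiter-Glo. Primary screens used 11-point (MIPE, 0.78 nM-46 µM) or 8-point (NPC, 0.59 nM-46 µM) final concentrations; follow-up screens used 11-point dilutions.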

Test [8] is described as follows: qHTS of pediatric cancer cell lines to identify multiple opportunities for drug repurposing: Primary screen for Saos-2 cells (AID 1347097). Also: nearly all actives have a fitted effect of over 40% in size. The method in brief: as §2
Test [9] in a line: qHTS of pediatric cancer cell lines to identify multiple opportunities for drug repurposing: Primary screen for SK-N-SH cells (AID 1347098).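 Also: DMSO served as neutral control and bortezomib at 2.3 µM as positive control; nearly all actives have a fitted effect of over 65% in size.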 The method in brief:
(§4)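 Cells (500-1,000/well) rested 5 h, then received compounds for 48 h; metabolically active cells were measured by CellTiter-Glo luminescence. Final concentrations spanned up to 46 µM (MIPE, 11-point) or 0.59 nM-46 µM (NPC, 8-point) in primary screens, 11-point in follow-ups.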

Test [10] can be described thus: qHTS of pediatric cancer cell lines to identify multiple opportunities for drug repurposing: Primary screen for NB1643 cells (AID 1347099). Also: nearly all actives have a fitted effect of over 50% in size. The method in brief: as §2
Test [11] is described as follows: qHTS of pediatric cancer cell lines to identify multiple opportunities for drug repurposing: Primary screen for LAN-5 cells (AID 1347100). Also: potency is read from the fitted curve at half-maximal effect. In outline:
as §3

Test [12] is described as follows: qHTS of pediatric cancer cell lines to identify multiple opportunities for drug repurposing: Primary screen for BT-12 cells (AID 1347101). Also: nearly all actives have a fitted effect of over 25% in size. In outline:
as §4

A short description of test [13]: qHTS of pediatric cancer cell lines to identify multiple opportunities for drug repurposing: Primary screen for Rh18 cells (AID 1347102). Also: nearly all actives have a fitted effect of over 65% in size. In outline:
as §3

Test [14] can be described thus: qHTS of pediatric cancer cell lines to identify multiple opportunities for drug repurposing: Primary screen for OHS-50 cells (AID 1347103). Also: nearly all actives have a fitted effect of over 40% in size. Also: potency is read from the fitted curve at half-maximal effect. The method in brief: as §4
A short description of test [15]: qHTS of pediatric cancer cell lines to identify multiple opportunities for drug repurposing: Primary screen for A673 cells (AID 1347092). Also: nearly all actives have a fitted effect of over 45% in size. The method in brief:
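48 h compound exposure, A673, 500-1,000 cells/well, 37 degrees C/5% CO2. MIPE: 11-point, 0.78 nM-46 µM; NPC: 8-point, 0.59 nM-46 µM (final). Readout CellTiter-Glo luminescence after 15 min RT.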

Inconclusive results are not listed. Activity calls are given as the source filed them. Calls follow the shape of the dose curve; as a rule, active = well fitted curve in the direction sought with a large enough effect; inconclusive = small, poorly fitted or top-dose-only effect, or another doubt; inactive = no such curve, though single readings can be large; an effect the other way counts as inactive or inconclusive. Where a SMILES comes first, the peptide text is derived from it. [ ]: non-standard residue; d: D form. pGlu = O=C1CC[C@@H](C(=O)O)N1

In the case of `CCOC(=O)c1ccc(NC(=O)CN2CCCCC2)cc1`, the Potency entry in [1], in test [2], in [3], in test [4], in [5] and in test [6] was “inactive” each time. In addition, the Potency entry in test [7], in [8], in test [9], in test [10], in test [11] and in test [12] was “inactive” in each case. The Potency result in test [13] and in [14] was “inactive” each time.
Take `O=C1Nc2ccccc2C1(c1ccc(O)cc1)c1ccc(O)cc1`: the Potency result in test [1], in test [2], in [3], in [15], in test [5] and in test [6] was “inactive” in each case. The Potency entry in test [7] and in test [12] was “inactive” each time. The Potency in [14] is 0.872 µM (active).
`CCNC(=O)[C@@H]1CCCN1C(=O)[C@H](CCCN=C(N)N)NC(=O)[C@H](CC(C)C)NC(=O)CNC(=O)[C@H](Cc1ccc(O)cc1)NC(=O)[C@H](CO)NC(=O)[C@H](Cc1c[nH]c2ccccc12)NC(=O)[C@H](Cc1cnc[nH]1)NC(=O)[C@@H]1CCC(=O)N1` ([pGlu]HWSYGLRP-NHEt): the Potency entry in test [1], in test [2], in test [3], in [15], in [4] and in [5] was “inactive” throughout. In addition, the Potency result in test [6], in [7], in test [8], in [9], in [10] and in test [11] was “inactive” each time. In addition, the Potency result in test [12], in [13] and in [14] was “inactive” each time.
On to `C[C@@H]1C[C@H]2[C@@H]3CCC4=CC(=O)C=C[C@]4(C)[C@@]3(F)[C@@H](O)C[C@]2(C)[C@@]1(O)C(=O)COC(=O)c1ccncc1`, for which the Potency entry in test [1], in test [2], in test [3], in test [15], in [4] and in test [5] was “inactive” throughout. For the same compound, the Potency entry in test [7], in test [8], in [9], in [10], in test [11] and in test [12] was “inactive” throughout. Also, the Potency result in test [13] and in test [14] was “inactive” throughout.
For the compound `CO[C@@H]1[C@@H](O[C@@H]2O[C@H](C)[C@@H](O[C@H]3C[C@@](C)(O)[C@@H](O)[C@H](C)O3)[C@H](N(C)C)[C@H]2O)[C@@H](CC=O)C[C@@H](C)[C@@H](O[C@@H]2CC[C@H](N(C)C)[C@@H](C)O2)/C=C/C=C/C[C@@H](C)OC(=O)C[C@H]1OC(C)=O`, the Potency entry in test [1], in [2], in test [3], in [4], in [5] and in test [6] was “inactive” each time. Also, the Potency entry in test [7], in [8], in [10], in [11] and in test [13] was “inactive” throughout.
As to `CCCC(CCC)(C(=O)OCC)C(=O)OCC`, the Potency entry in test [1], in test [2], in test [3], in test [4], in test [5] and in test [6] was “inactive” in each case. Besides, the Potency entry in test [7], in [8], in test [9], in test [10], in [12] and in [13] was “inactive” in each case. The Potency result in [14] is “inactive”.
Consider `Cc1cc(O)c(C)c(C)c1O`, for which the Potency entry in [1], in [2], in [3], in test [5], in [6] and in test [7] was “inactive” throughout. In addition, the Potency result in test [9], in test [10], in [12], in [13] and in [14] was “inactive” each time. Further, the Potency in [11] was 16.8 µM (active).

These data come from PubChem BioAssay (NCATS).
